Experimental data from PubChem BioAssay (NCI).
About 83,000 compounds went through this panel and 20% of them were active in at least one assay; those are over-represented in the sample as a whole.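 Percent growth is the endpoint: 0 to 100 indicates growth inhibition (40 means 60% inhibition), 0 means no net growth, and negative values indicate cell death.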 A number with no mark means an inactive call. The source made the active and inactive calls. How the source made its calls: active means growth percent below 10; inactive means the rest.

Assays:
Test in all cases: NCI-60 one-dose screen, 48 h (100 = growth as untreated, 0 = no growth, -100 = all killed)
Conditions in all cases: 10 µM unless noted
HCT-15 colon = system: HCT-15 colon
HT29 colon = system: HT29 colon
SNB-75 CNS = system: SNB-75 CNS
U251 CNS = system: U251 CNS
PC-3 prostate = system: PC-3 prostate
SK-MEL-5 melanoma = system: SK-MEL-5 melanoma
UACC-62 melanoma = system: UACC-62 melanoma
LOX IMVI melanoma = system: LOX IMVI melanoma
SK-MEL-28 melanoma = system: SK-MEL-28 melanoma
SK-MEL-2 melanoma = system: SK-MEL-2 melanoma
EKVX NSCLC = system: EKVX NSCLC
SN12C renal = system: SN12C renal
UO-31 renal = system: UO-31 renal
TK-10 renal = system: TK-10 renal
ACHN renal = system: ACHN renal
CAKI-1 renal = system: CAKI-1 renal
A498 renal = system: A498 renal
CCRF-CEM leukemia = system: CCRF-CEM leukemia
MOLT-4 leukemia = system: MOLT-4 leukemia

| Compound | growth (HCT-15 colon) | growth (HT29 colon) | growth (SNB-75 CNS) | growth (U251 CNS) | growth (PC-3 prostate) | growth (SK-MEL-5 melanoma) | growth (UACC-62 melanoma) | growth (LOX IMVI melanoma) | growth (SK-MEL-28 melanoma) | growth (SK-MEL-2 melanoma) | growth (EKVX NSCLC) | growth (SN12C renal) | growth (UO-31 renal) | growth (TK-10 renal) | growth (ACHN renal) | growth (CAKI-1 renal) | growth (A498 renal) | growth (CCRF-CEM leukemia) | growth (MOLT-4 leukemia) |
| --- | --- | --- | --- | --- | --- | --- | --- | --- | --- | --- | --- | --- | --- | --- | --- | --- | --- | --- | --- |
| COc1cc(-c2csc(NC(=O)Nc3ccc(Cl)cc3Cl)n2)cc(OC)c1OC | 23% | 10.8% | 4.13% (active) | 25.7% | 18.7% | 18.4% | 30.9% | 28.9% | 62.6% | 62.7% | 46.6% | 59.5% | 34.6% | 54.6% | 30.3% | 37.8% | 34.8% | 33.3% | 33.4% |
| O=C(CCC(=O)OC1CCCC1)OC1CCCC1 | 93.6% | 98.3% | 77.3% | 92.2% | 93.8% | 99.3% | 103% | 105% | 99.3% | 93.2% |  | 107% | 90.4% | 97.8% | 95% | 95.8% | 101% |  | 89.9% |
| N#Cc1c(NC(=O)c2ccc([N+](=O)[O-])o2)[n+]([O-])c2cc(F)c(F)cc2[n+]1[O-] | 95.1% | 102% | 114% | 102% | 98.8% | 79.6% | 100% | 84.7% | 99.7% | 34.6% |  | 108% | 40.8% | 179% | 109% | 113% | 151% | 100% | 120% |
| COc1cc(C2C=C(C)N=C3SC=CN32)cc(OC)c1OC (stereo unspecified) | 106% | 110% | 94.7% | 103% | 94.5% | 106% | 107% | 97.8% | 109% | 115% |  | 105% | 90% | 107% | 115% | 96.9% | 106% | 105% |  |
| COc1ccc(C(=O)c2cc(OC)c(OC)c(OC)c2)cc1/C=C/C(=O)c1ccc(O)cc1 | -29.5% (active) | 26.2% | 28.7% | 0.446% (active) | 54.1% | 11.3% |  | 0.734% (active) | 22.5% | 14.8% |  | 17.7% | 36.4% | 75.1% | -62.8% (active) | 24.8% |  | 10.7% | 15.5% |
| CCC(=O)Nc1ccccc1C#C/C=C\C#Cc1ccccc1SC | 43.9% | 29.6% | 60.6% | 48.9% | 51.9% | 23.8% | 40.1% | 57.9% | 81.2% | 28% | 65.6% | 82.1% | 21.5% | 71.5% | 77.7% | 70.6% | 59.9% | 26.9% | 40.7% |
| COc1ncc(-c2ccc3ncnc(Nc4cccc(Cl)c4)c3c2)cc1NS(=O)(=O)CCN1CCOCC1 | 6.62% (active) | 10.1% | -19.2% (active) | 28.3% | 12.4% | -19.6% (active) | -21.4% (active) | 1.29% (active) | -4.89% (active) | -1.15% (active) | -20.7% (active) | 10.1% | -8.52% (active) | -19.6% (active) | 7.46% (active) | 1.1% (active) | -35.9% (active) | 22.5% | 2.58% (active) |
| O=C(/C=C/CN1CCOCC1)Nc1cc2c(Nc3cccc(Cl)c3F)ncnc2cc1OCCOC(F)F | 69.2% | 66.3% | 63% | 94.1% | 58.9% | 86.9% | 72% | 80.7% | 101% | 95.9% |  | 61.8% | 36.8% | 57.3% | 22.2% | 24.9% | 7.02% (active) | 102% | 77.3% |
| CCO/C=N/NC(=O)c1ccncc1 | 108% | 101% | 93.3% | 105% | 97.3% | 104% |  | 98.7% | 108% | 102% | 102% | 111% | 98.9% | 103% | 108% | 100% | 104% | 106% | 107% |
| Cc1ccnc2nc(C(=O)OCC(=O)Nc3ccc(-c4ccccc4)cc3)nn12 | 105% | 108% | 95% | 101% | 102% | 105% | 116% | 99% | 110% | 77.3% | 104% | 102% | 62.8% | 118% | 107% | 91% | 105% | 91.6% | 65% |
| C#CCN1C(=O)/C(=c2\sc3n(c2=O)C2C(NN=3)N(CC)C(=O)N2CC)c2ccccc21 (stereo unspecified) | 16% | 7.7% (active) | -25.2% (active) | 11.2% | 22.7% | 12.4% | 25.2% | 27.1% | 43.4% | 45.1% | 64.9% | 32.4% | 40.1% | 39.7% | 19.8% | 23.5% | -33.8% (active) |  | 20.9% |
| COc1ccc(C(=O)c2cc(OC)c(OC)c(OC)c2)cc1/C=C/C(=O)c1ccc2c(c1)OCO2 | -22.6% (active) | -27.2% (active) | 28.2% | -19.1% (active) | 24% | 8.97% (active) | -63.5% (active) | -36.5% (active) | -57% (active) | 22.2% |  | 23.8% | -9.84% (active) | 44.6% | -76.4% (active) |  |  | -9.53% (active) | 2.27% (active) |
| Nc1c(C(=O)Nc2ccccc2)sc2nc3c(cc12)CCC3 | 55.7% | 88% | 65.5% | 70.9% | 81% | 68.7% | 69.8% | 89.1% | 80.4% | 86% |  | 85% | 80.9% | 96% | 96% | 81.5% | 80.7% | 89.7% | 90.3% |
| COC(=O)c1ccc2nc(-c3cc4ccccc4n3C)n(CCCCOc3cc4c(cc3OC)C(=O)N3CCC[C@H]3C=N4)c2c1 | -19% (active) | -53.7% (active) | -79.5% (active) | 1.02% (active) | -6.81% (active) |  | -95.9% (active) | -54.7% (active) | -57.1% (active) | -40.3% (active) | 10.8% | 3.64% (active) | -57.3% (active) | -17.7% (active) | -5.96% (active) | -20.7% (active) | -60.3% (active) | -35.1% (active) | 3.44% (active) |
| N#Cc1ccc(NC(=O)c2ccc3cccnc3c2O)cc1 | 31.4% | 30.7% | 43.8% | 14.6% | 45.9% | 14.4% | 9.43% (active) | 21.9% | 34.5% | 41.3% |  | 33.7% | 18.4% | 34% | 14.7% | -12.5% (active) |  | 23.8% | 12.7% |
| C=C1C(=O)O[C@H]2[C@H]1CC/C(COC(=O)NCc1cc(OC)c(OC)c(OC)c1)=C\CC[C@@]1(C)O[C@@H]21 | 42.3% | 21.4% | 83.8% | 81.3% | 66.1% | 95.2% | 38.8% | 54.3% | 63.2% | 73.8% | 75.8% | 47.6% | 70.6% | 51.6% | 45.5% | 54.1% | 109% | 6.67% (active) | 54.1% |
